Source: PubChem BioAssay (National Center for Advancing Translational Sciences (NCATS))
Tb PFK inh-1: inhibitors of T. brucei phosphofructokinase; O15648; T. brucei PFK, ADP-Glo luminescence; Potency, µM (highest dose often 57.5 µM), hits mostly inhibitors; 0.17% of 330,000 active; AID 485367; also: nearly all actives have a fitted effect of over 60% in size
Target sequence (O15648 whole entry, looked up): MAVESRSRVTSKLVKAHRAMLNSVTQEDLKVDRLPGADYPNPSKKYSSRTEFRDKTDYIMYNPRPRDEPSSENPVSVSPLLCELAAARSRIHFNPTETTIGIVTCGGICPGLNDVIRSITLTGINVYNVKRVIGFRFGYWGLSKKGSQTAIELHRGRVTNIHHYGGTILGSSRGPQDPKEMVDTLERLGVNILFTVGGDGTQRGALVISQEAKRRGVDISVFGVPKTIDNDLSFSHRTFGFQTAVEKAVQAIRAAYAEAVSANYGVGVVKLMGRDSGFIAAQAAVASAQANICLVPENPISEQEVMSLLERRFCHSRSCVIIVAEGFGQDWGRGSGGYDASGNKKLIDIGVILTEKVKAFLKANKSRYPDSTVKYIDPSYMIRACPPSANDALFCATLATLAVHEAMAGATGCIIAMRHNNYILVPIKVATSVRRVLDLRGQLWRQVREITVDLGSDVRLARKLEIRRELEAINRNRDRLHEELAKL
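ADP-Glo luminescence quantified ADP after 45 min at room temperature, with 1.25 nM T. brucei PFK, 0.1 mM ATP and 0.5 mM fructose-6-phosphate in pH 8.0 TEA buffer. qHTS titrations up to 57 µM; curves classified by quality.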
IL2 activator: activates IL-2 in a cell-based reporter assay; IL-2 activation reporter assay, cell-based qHTS; stimulated with anti-CD3/CD4/CD28 beads; in transgenic mouse T cells; activation, % (series mostly up to about 46 µM); 0.065% of 360,000 active; AID 652025; in the data active = activation above about 50%; inconclusive = mostly about 30% to 49%
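Readout is EGFP and DsRed signal by fluorescent plate cytometry after 18 h at 37 degrees C. Transgenic mouse T cells (750/well) received compound for 60 min before bead stimulation (anti-CD3, anti-CD4, anti-CD28); memory T cells served as non-tolerant control.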
Integrin act MD: activators of alpha7 integrin expression for muscular dystrophy; 0.064% of 350,000 active; alpha7betagal myoblasts, beta-gal FDG fluorescence, 48 h; Potency, µM (series often up to 38.3 µM), usual class: activators; also: nearly all actives have a fitted effect of over 60% in size
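alpha7betagal+/- myoblasts (passage 13, 250/well) treated 48 h at 37C with compounds at 1:260 dilution of DMSO stock. Lysed, then beta-galactosidase activity read as FDG fluorescence (ex 480/em 540) after 30 min, with pre-read for autofluorescence.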
TCR act: activators of T cell receptors; primary human leukocytes, anti-CD3, IL-2 HTRF, 48 h; Potency, µM (highest dose often 9.22 µM), hits mostly activators; 330,000 tested, under 10 active
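Primary human leukocytes incubated 48 hr with anti-CD3 beads plus compound, without co-stimulation. Secreted IL-2 measured by HTRF (europium cryptate/d2 anti-IL-2 pair, 320 nm excitation, 665 nm emission).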
A-T KAP1 phos: candidate therapy for ataxia-telangiectasia; F2112 A-T fibroblasts, KAP-1 phosphorylation AlphaLISA; neocarzinostatin DNA damage 30 min before lysis; Potency, µM (top dose mostly 57.5 µM), hits mostly activators; 0.19% of 320,000 active; also: nearly all actives have a fitted effect of over 45% in size
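hTERT-immortalized A-T patient fibroblasts (F2112), 500 cells/well in OPTI-MEM, 1% FBS, got compounds for 60 min, then NCS for 30 min at 37C. Lysates were then assayed for phospho-KAP-1 by AlphaLISA (anti-pKAP1 donor, anti-KAP1 acceptor beads), 6 hr at 25C.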
PKM2 activator: activators of human pyruvate kinase M2 | purified PKM2, Kinase-Glo ATP luminescence, activation; response scale: 0% is enzyme alone, no compound | 0.34% of 260,000 active | Potency, µM (series often up to 57.5 µM), actives largely listed as activators; also: nearly all actives have a fitted effect of over 55% in size
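Kinase-Glo luminescence reports ATP generated from ADP (0.1 mM) and PEP (0.5 mM) by purified hPK-M2 after 1 h at room temperature, pH 7.2 imidazole buffer; intermediate enzyme activity allows detecting inhibitors and activators.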
Tb PFK KinaseGlo: Tb phosphofructokinase inhibition, orthogonal luminescence. shares compounds with Tb PFK inh-1. Tb PFK enzyme, ATP depletion, Kinase-Glo Plus luminescence. Potency, µM (doses to about 57.5 µM). 47% of 1,100 active; calls by dose curve; also: nearly all actives have a fitted effect of over 60% in size
Tb PFK inh-2: validation of T. brucei phosphofructokinase inhibitors. 41% of 1,100 active. Potency, µM (highest dose often 57.5 µM), hits mostly inhibitors. shares compounds with Tb PFK inh-1. purified T. brucei PFK, ADP-Glo luminescence, 45 min; also: nearly all actives have a fitted effect of over 60% in size
Large screens that a line does not name were inactive (follow-up assays come after a bar, where shown). Rows were chosen to be rich in hits. Some 0.69% of all compounds tested hit in one or more screens of this group. Unless noted, calls follow the shape of the dose curve; as a rule, active = well fitted curve in the direction sought with a large enough effect; inconclusive = small, poorly fitted or top-dose-only effect, or another doubt; inactive = no such curve, though single readings can be large; an effect the other way counts as inactive or inconclusive.

COC(=O)C1=C(c2ccc(OC(F)(F)F)cc2)C[C@@H]2CC[C@H]1N2C(=O)NCCOc1ccc(OC)cc1	none (no result: PKM2 activator)
COC(=O)C12OCC34C(CC5C(C)=C(O)C(=O)CC5(C)C3C(O)C1O)OC(=O)C(OC(=O)/C=C(\C)C(C)C)C24 (stereo unspecified)	Integrin act MD inconclusive (no result: Tb PFK inh-1, A-T KAP1 phos, PKM2 activator)
C/C(=N\NC(=O)CNc1cccc(Cl)c1C)C1CC1	Tb PFK inh-1 21.3µM | Tb PFK KinaseGlo inconclusive | Tb PFK inh-2 inconclusive
Cc1cc(C(=O)Nc2ccc3c(c2)OCCO3)nn1C(C)(C)C	Integrin act MD inconclusive
COC(=O)N1CCN(c2ccc(Cl)c(Cl)c2)CC1	Tb PFK inh-1 30.1µM | Tb PFK KinaseGlo 23.9µM | Tb PFK inh-2 30.1µM
Cc1cc(SCc2ccc(Cl)c(Cl)c2)nc(=O)[nH]1	Tb PFK inh-1 inconclusive (no result: PKM2 activator) | Tb PFK KinaseGlo 12µM | Tb PFK inh-2 23.9µM
O=C(O)c1ccc2c(c1)C(=O)/C(=C/c1ccccc1)C2=O	Tb PFK inh-1 inconclusive | Tb PFK KinaseGlo inactive | Tb PFK inh-2 inconclusive
CC1CCCC(NC(=O)COC(=O)c2cn(C)c3ccccc23)C1C (stereo unspecified)	none (no result: PKM2 activator)
NC(=O)Nc1ccc(Cl)cc1	Tb PFK inh-1 21µM | Tb PFK KinaseGlo 24µM | Tb PFK inh-2 30µM
CC/C(=N\NC(=O)c1ccccc1Cl)c1c(O)n(C2CCCCC2)c(=O)[nH]c1=O	none (no result: PKM2 activator)
O=C(NCc1cccc(Cl)c1)c1ccc(N2CC3CC(C2)c2cccc(=O)n2C3)c(NC(=O)c2cccnc2)c1 (stereo unspecified)	Tb PFK inh-1 inconclusive | Tb PFK KinaseGlo inconclusive | Tb PFK inh-2 inconclusive
C[C@]12CC[C@H](O)C[C@H]1CC[C@@H]1[C@@H]2CC[C@]2(C)C(=O)CC[C@@H]12	none (no result: PKM2 activator)
COC(=O)C1=C(c2ccc(OC(F)(F)F)cc2)C[C@@H]2CC[C@H]1N2C(=O)NCc1cc(C)oc1C(F)(F)F	none (no result: PKM2 activator)
N#Cc1cccc(NCC(=O)Nc2ccc3c(c2)OCCO3)c1	Tb PFK inh-1 21µM | Tb PFK KinaseGlo 27µM | Tb PFK inh-2 30µM
C[N+](C)(N)CCOC(=O)C(O)(c1ccccc1)C1CCCCC1 (stereo unspecified)	none (no result: Tb PFK inh-1, A-T KAP1 phos, PKM2 activator)
C=C(C)C(=O)Nc1cccc(C2=NOC3(C2)C[C@@H](C(N)=O)N(C(=O)c2ccc(OC)cc2)C3)c1 (stereo partly specified)	Tb PFK inh-1 1.9µM | Tb PFK KinaseGlo 0.17µM | Tb PFK inh-2 0.24µM
CCCC(C)c1nnc(NC(=O)CCS(=O)(=O)c2ccccc2)s1 (stereo unspecified)	Tb PFK inh-1 inconclusive (no result: PKM2 activator)
Cc1cccc(NC(=O)COC(=O)c2cc(C)n(C3CC3)c2C)c1	none (no result: PKM2 activator)
COc1ccc(CCNC(=O)c2cc3c(=O)n4cccc(C)c4nc3n(Cc3ccco3)c2=N)cc1OC	Tb PFK inh-1 inconclusive, PKM2 activator inconclusive | Tb PFK KinaseGlo inactive | Tb PFK inh-2 inactive
Cc1ncc(CN2CCCC(C(=O)c3ccc(C(C)(C)C)cc3)C2)s1 (stereo unspecified)	none
O=C1NC(=S)N(c2ccccc2)C(=O)/C1=C/c1ccco1	Tb PFK inh-1 inconclusive
CN1C(=O)C[N+]([O-])=C(c2ccccc2)c2cc(Cl)ccc21	none (no result: Tb PFK inh-1, A-T KAP1 phos, PKM2 activator)
OCCN1CCN(C(=S)c2ccc(Cl)c(Cl)c2)CC1	Tb PFK inh-1 19µM | Tb PFK KinaseGlo 5.4µM | Tb PFK inh-2 13µM
CC1C=CC(C)C(C(=O)O)C1C(=O)O (stereo unspecified)	Tb PFK inh-1 inconclusive | Tb PFK KinaseGlo inconclusive | Tb PFK inh-2 inconclusive
Cc1cc(C)c(S(=O)(=O)N2Cc3ccccc3-n3nncc3C2)c(C)c1	none (no result: Tb PFK inh-1, TCR act, A-T KAP1 phos, PKM2 activator)
